# Screening data as filed in PubChem.
# LT uptake inh – blocks cellular internalization of anthrax lethal toxin | 70,000 compounds, 0.67% hits | AID 912 | Potency, µM (highest dose often 40 µM), without a hit: at the top dose activity change, negative = inhibition, actives largely listed as inhibitors | Cells, anthrax lethal toxin internalization, FRET ratio (460/530); further: on the % scale 0 is the no-effect control and ±100 the full control effect; nearly all actives have a fitted effect of over 50% in size
# AmpC nodet inh – AmpC beta-lactamase inhibition, detergent-free assay; AID 585; Potency, µM (titrated, usually from 28.7 µM), without a hit: top-dose activity change, negative = inhibition; P00811; 71,000 compounds, 1.8% hits; AmpC nitrocefin hydrolysis, absorbance 480 nm, no detergent; further: % of control where 0% means no effect
# Target sequence (P00811 whole entry, looked up): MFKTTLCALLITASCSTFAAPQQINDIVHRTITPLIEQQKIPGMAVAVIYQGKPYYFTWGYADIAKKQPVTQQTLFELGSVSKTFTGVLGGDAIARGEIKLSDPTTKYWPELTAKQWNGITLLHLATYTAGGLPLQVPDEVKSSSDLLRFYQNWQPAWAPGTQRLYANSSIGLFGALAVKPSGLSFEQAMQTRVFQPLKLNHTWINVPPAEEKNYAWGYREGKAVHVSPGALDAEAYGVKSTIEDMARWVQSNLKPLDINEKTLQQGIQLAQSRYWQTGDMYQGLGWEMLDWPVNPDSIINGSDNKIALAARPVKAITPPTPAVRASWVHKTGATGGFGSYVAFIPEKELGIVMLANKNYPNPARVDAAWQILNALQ
#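 AmpC in 20 mM phosphate buffer pH 7.0 was preincubated 15 min at room temperature with compounds. Nitrocefin (800 uM stock) was then added and hydrolysis followed at 480 nm every 20 s for 4 min.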
# SmPrx2 inh – blocks S. mansoni peroxiredoxin 2 enzymatic activity | 65,000 compounds, 0.07% hits | Potency, µM | S. mansoni Prx2 activity coupled to TGR/GSH (TGR is thioredoxin glutathione reductase), NADPH fluorescence loss, qHTS
#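 Prx2 activity was followed as the loss of NADPH fluorescence (ex 365/em 450 nm), read every 30 sec for 8 min after H2O2 start. The enzyme mix (50 nM Prx2, 25 nM TGR, GSH, NADPH; pH 7.4 phosphate buffer) was incubated with compound for 15 min at room temperature first.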
# AmpC inh det – blocks E. coli AmpC beta-lactamase in presence of detergent; 71,000 compounds, 0.09% hits; purified AmpC, nitrocefin hydrolysis with detergent; Potency, µM (titrated, usually from 28.7 µM), for inactives: top-dose activity change, negative = inhibition; active means well fitted curve in the direction sought with a large enough effect; inconclusive means small, poorly fitted or top-dose-only effect; further: on the % scale 0 is the no-effect control and ±100 the full control effect
#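 E. coli AmpC (5.3 nM) in 20 mM phosphate pH 7.0 with 0.01% Triton X-100, preincubated 15 min RT with compound; nitrocefin (2 uL of 800 uM stock) hydrolysis followed by 480 nm absorbance every 20 s over 4 min.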
# An asterisk follows results filed as active; ? = inconclusive; · = no result given; + = active, no number; [ ] = another dose, or the depositor's remark. Most compounds without a hit are left out; they make up all but 2.4% or so of the library. Unless noted, the call rests on the fitted dose curve. Potency means the concentration at half of the fitted maximal effect.
SMILES,LT uptake inh,AmpC nodet inh,SmPrx2 inh,AmpC inh det
FC(F)(F)c1ccccc1-c1nc(NC2CCNCC2)c2ccccc2n1,2.4%,2.2%,>57,11.4%
CCCCNc1nc(C)nc2c1nc(-c1ccccc1)n2CCN1CCCC1,2.2%,62.4%,·,18.5%
CC(C)(C)c1ccccc1OCC(=O)Nc1ncn[nH]1,?,-1.9%,>57,10.8%
CSc1ncnc2c1ncn2CC(=O)[C@H]1CC[C@H]2[C@H]3CCC4=CC(=O)CC[C@@]4(C)[C@@H]3CC[C@@]12C,?,65.5%[5.75 µM],>57,-5.4%[5.75 µM]
O=c1cc(N2CCc3ccccc3C2)[nH]c(=O)n1-c1ccc(Cl)cc1,4.8%,15.8µM*[single pt active],>57,-3.1%
Clc1ccc(-c2nnc(N3CCCC3)nn2)cc1,·,10µM*,>57,-20.0%
CO/N=C(/C(=O)N[C@@H]1C(=O)N2C(C(=O)O)=C(COC(N)=O)CS[C@H]12)c1ccco1,-6.3%,0.01µM*,·,0.0251µM*
C=CC(C)(C)c1[nH]c2ccccc2c1C1=C(O)C(=O)C(c2c[nH]c3c(CC=C(C)C)cccc23)=C(O)C1=O,25.1µM*,?,>11.4,?
COc1ccc2cc3cc(C(=O)Nc4ccc5c(c4)OCCO5)oc3nc2c1,1µM*,47.8%,>57,0.2%
O=Cc1cccc(Br)c1,-0.9%,-0.4%,·,10.1%
Cc1ccc(-c2nc(NC(=O)CSc3nnc4scc(-c5ccccc5)n34)ns2)cc1,?,3.98µM*[single pt active],>57,25.8%
CCOC(=O)C1CCCN(C(=O)Cn2nc(Cc3cccnc3)c3ccccc3c2=O)C1 (stereo not given),2.0%,3.16µM*[single pt active],>57,12.1%
O=C(CN1CCN(c2ccccc2)CC1)Nc1nnc(-c2ccccc2)s1,-1.0%,-8.5%,>57,-2.2%
O=C(Nc1nc(-c2cccs2)c(-c2ccccc2)s1)c1ccco1,12.6µM*,-22.2%,>57,-7.0%
CC(N)=O,·,11.9%,>57,-1.7%
COc1ccc2ccccc2c1C1CC(=O)N2CN(C)CSC2=C1C#N (stereo not given),-28.5%,25.5%,>57,-7.0%
COc1ccccc1OCCn1cc(C(=O)c2ccco2)c2ccccc21,10µM*,5.8%,>57,6.2%
Cc1onc(-c2c(F)cccc2Cl)c1C(=O)N[C@@H]1C(=O)N2[C@H]1SC(C)(C)[C@H]2C(=O)O,?,0.0251µM*,>57,0.0398µM*
Brc1ccc(Oc2ccc(Br)cc2Br)c(Br)c1,?,12.6µM*,·,12.8%
CCc1c(C)nc2cc(-c3ccc(OC)c(OC)c3)nn2c1N1CCCC1,-19.9%,132.9%,>57,-3.8%
CC(=O)NCCNc1ncncc1-c1ccc(N(C)C)cc1,14.7%,2.6%,>11.4,7.0%
CCCNC(=O)c1noc2c1CCc1ccccc1-2,-6.3%,3.16µM*[single pt active],>57,13.8%
C=C(C)[C@H]1Cc2c(ccc3c2O[C@H]2COc4cc(OC)c(OC)cc4[C@@H]2C3=O)O1,?,115.0%,>57,-2.7%
CSc1ccc2c(c1)N(CC[C@H]1CCCCN1C)c1ccccc1S2,10µM*,68.5%[12.8 µM],>57,0.8%[12.8 µM]
COc1ccc2c(c1)CCc1c(C(=O)NCCc3ccc(OC)c(OC)c3)noc1-2,-0.4%,78.3%,?,0.3%
SMILES,LT uptake inh,AmpC nodet inh,SmPrx2 inh,AmpC inh det
COc1ccc(NC(=O)CCCC2=NS(=O)(=O)c3ccccc3N2)cc1,5.0%,3.98µM*[single pt active],>57,13.1%
CC(=O)Nc1nc(-c2cccs2)cs1,3.7%,-3.8%,>57,-5.2%
COc1ccccc1-c1ccc2ncnc(N3CCOCC3)c2c1,?,133.3%,>57,6.7%
Fc1ccc(OCc2nc(-c3ccc(Br)o3)no2)c(F)c1,?,2.51µM*[single pt active],>57,9.7%
C=CCSc1nnc(NC(=O)CSc2nc3ccccc3o2)s1,26.0%,10µM*[single pt active],>57,-3.1%
C=CC1=C(C)C2=NC1=CC1=NC(=CC3=NC(=CC4=NC(=C2)C(C)=C4CCC(=O)O)C(CCC(=O)O)=C3C)C(C=C)=C1C.[Zn],15.8µM*,78.0%,>57,-12.4%
Cn1c(SCC(=O)NCc2ccc3c(c2)OCO3)nc2scc(-c3cccs3)c2c1=O,-8.7%,15.8µM*[single pt active],>57,-4.1%
CCOC(=O)C1Cn2c(nc3c(c2=O)C(C)(C)Cc2ccccc2-3)S1 (stereo not given),10µM*,85.2%,·,10.4%
Cc1ccc(S(=O)(=O)C2(C(=O)Nc3nccs3)CC2)cc1,-5.0%,3.98µM*[single pt active],>57,12.0%
C[C@@H](C(=O)Nc1ccc2ccccc2c1)[C@@H]1C[C@@]1(C)[C@@H](NS(=O)(=O)c1ccccc1)c1ccccc1,?,-13.7%,>57,0.8%
Cc1cc(-c2cc(C)c(O)c(C(C)(C)C)c2)cc(C(C)(C)C)c1O,2.51µM*,-3.9%[5.75 µM],>57,-2.3%[5.75 µM]
CCCN1C(=O)c2cc(C(=O)NCc3cccs3)ccc2C1O (stereo not given),-17.5%,3.98µM*[single pt active],>57,8.6%
C=CCSc1nnc(Cc2cc(=O)[nH]c(=O)[nH]2)n1-c1cc(C)ccc1C,-26.1%,4.0%,>57,13.6%
O=c1c2ccccc2oc2cc(O)c([C@@H]3COC[C@@H](CO)[C@@H](O)[C@@H](O)[C@H]3O)c(O)c12,?,-7.6%,>57,1.2%
Cc1cc(C(C)(C)C)c(O)c(C(C)(C)C)c1,·,3.5%,·,12.0%
CCN1CCN(C(=O)c2cc3c(s2)-c2ccccc2S(=O)(=O)C3)CC1,-13.7%,3.98µM*[single pt active],>57,15.1%
CC(=O)n1c(COS(C)(=O)=O)nc2ccccc21,?,-6.3%[5.75 µM],>57,-5.1%[5.75 µM]
C[C@]12CC[C@H]3c4ccc(O)cc4CC[C@@H]3[C@H]1CC[C@@H]2OC(=O)CCc1ccccc1,-6.7%[8 µM],-12.1%[5.75 µM],>57,-2.2%[5.75 µM]
NC(=O)SCC(=O)Nc1cccc(Cl)c1,8.0%,7.94µM*,·,8.1%
Nc1cc(Cl)c([N+](=O)[O-])cc1O,-4.4%,-4.3%,·,12.1%
CC1CCCN(c2nc3c(c(=O)[nH]c(=O)n3C)n2CCCc2ccccc2)C1 (stereo not given),?,15.8µM*[single pt active],>57,2.8%
COc1cc(OC)c(C2CC(=O)N3CN(C)CSC3=C2C#N)cc1OC (stereo not given),-22.6%,3.98µM*[single pt active],>57,9.3%
O=C(CSc1nnc(-c2ccc(Cl)cc2)n1Cc1ccco1)Nc1ccc2c(c1)OCCO2,?,+[single pt active],>57,-5.9%
CCN1CCN(c2ncc(C(=O)Nc3ccccc3C(=O)OC)c3ccccc23)CC1,10µM*,132.1%,>57,-1.0%
Cc1cc(NC(=O)c2cc(-c3ccccn3)nc3ccccc23)no1,?,18.5%,>57,-5.5%
COc1ccc(-c2nc(CS(=O)CC(=O)NCC3CCCO3)c(C)o2)cc1 (stereo not given),8.9%,3.98µM*[single pt active],>57,11.6%
